Test [1] is described as follows: NCI Yeast Anticancer Drug Screen. Data for the rad50 strain (AID 155).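 Note: 0% = growth of vehicle-only cultures of the same strain.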 The note with it: S. cerevisiae rad50 strain growth inhibition; at 50.0 µM; hits give high values. In short, it runs like this: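 Inhibition values express reduced yeast growth in compound-treated cultures relative to vehicle-treated controls.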
Test [2] is described as follows: NCI Yeast Anticancer Drug Screen. Data for the mec2-1 strain (AID 157). The note with it: S. cerevisiae mec2-1 strain, at 50.0 µM, hits give high values. In short, it runs like this:
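Growth inhibition is read against vehicle-treated controls after compound exposure of the mec2-1 yeast strain, which is defective in DNA damage repair or cell cycle control.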

The nature of test [3]: NCI Yeast Anticancer Drug Screen. Data for the sgs1 mgt1 strain (AID 161).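 Note: 0% = growth of cultures given vehicle only.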 The note with it: S. cerevisiae sgs1 mgt1 strain, at 50.0 µM, hits give high values. In short, it runs like this: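 Compounds are added to genetically altered yeast, and growth is compared with cultures given vehicle alone to give percent inhibition.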
Test [4] in a line: NCI Yeast Anticancer Drug Screen. Data for the cln2 rad14 strain (AID 165).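 Note: 0% = growth equal to vehicle treated cultures.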 The note with it: S. cerevisiae cln2 rad14 strain, at 50.0 µM, hits give high values. In short, it runs like this: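 Growth inhibition, relative to vehicle-treated controls, is the read-out. The test organism is a yeast strain with defined genetic alterations, cln2 rad14.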
Test [5] in a line: NCI Yeast Anticancer Drug Screen. Data for the bub3 strain (AID 167). The note with it: S. cerevisiae bub3 mutant strain, at 50.0 µM, hits give high values. In short, it runs like this:
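Steps: expose the mutant yeast strain to compound; grow alongside vehicle-treated cultures; measure growth; express inhibition against the vehicle cultures.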

Test [6] is described as follows: NCI Yeast Anticancer Drug Screen. Data for the mlh1 rad18 strain (AID 175). The note with it: S. cerevisiae mlh1 rad18 strain growth inhibition; at 50.0 µM; hits give high values. Put shortly:
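Cells of a genetically altered yeast strain, deficient in DNA damage repair, were treated with compound. Their growth was then compared with that of vehicle-treated cultures to give inhibition.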

Compounds without any hit were thinned out: in the full panel of roughly 79,000, 15% have a hit. Unmarked numbers belong to inactive results. Activity calls are given as the source filed them. Cut-off read from the data, not from the text of the source: active = growth inhibition above about 70%; inactive = the rest.

Turning to `CC#CC(O)(C(=O)OC1CCC2CCC1N2C)C1CCCC1` (stereo unspecified), the growth inhibition in test [1] was -25.5%; in test [2], -8.9%; in test [3], -23.3%; in test [4], 6.2%; in test [5] it was -3.4%; in test [6], -4.65%.
Regarding `COC(=O)C(C)CN1CCCCC1` (stereo unspecified), the growth inhibition in test [1] was 20.1%; in test [2], 6.2%; in test [3], 22.1%; in test [4] it was -6.45%; in test [5], 31.9%; in test [6], 19.9%.
Take `CCOC(=O)C(=CNc1ccc(F)c(F)c1)C(=O)OCC`: the growth inhibition in test [1] was -0.4%; in test [2] it was 1.55%; in test [3], -8.35%; in test [4] it was -2.2%; in test [5], 26.1%; in test [6], -36%.
Turning to `C=CCNC(=O)N(CCCCC(NC(C)=O)C(=O)NCc1ccccc1)Cc1ccccc1` (stereo unspecified), the growth inhibition in test [1] is 11.7%; in test [2], 6.55%; in test [3] it was -12.7%; in test [4] it was 11.5%; in test [5] it was 16.4%; in test [6] it was 11.9%.
Consider `COc1ccc(-c2cc(=O)c3cccc(CC(=O)O)c3o2)cc1OC`, for which the growth inhibition in test [1] is 99.2% (active); in test [2], 99.2% (active); in test [3], 97.5% (active); in test [4] it was 98.8% (active); in test [5] it was 99.3% (active); in test [6] it was 99.2% (active).
Regarding `O=C(O)c1c(Br)c(Br)c(Br)c(Br)c1C(=O)Nc1ccc(Br)cc1`, the growth inhibition in test [1] is 2.25%; in test [2] it was -1.3%; in test [3] it was 5.8%; in test [4] it was -8.6%; in test [5], 2.75%; in test [6] it was 33.2%.
Consider `C=C(C(N)=O)c1ccc([N+](=O)[O-])o1`, for which the growth inhibition is 52.4% in test [1]; 44.7% in test [2]; 62.4% in test [3]; 30% in test [4]; 19.8% in test [5]; 90% (active) in test [6].
Regarding `CNc1ccccc1C(=O)N/N=C/c1c(O)ccc2ccccc12`, the growth inhibition in test [1] was -3.15%; in test [2], 18.3%; in test [3] it was 19%; in test [4], -10.3%; in test [5] it was 36.1%; in test [6], 2.45%.
Turning to `Cc1ccc(S(=O)(=O)C(CC(=O)O)c2ccccc2)cc1` (stereo unspecified), the growth inhibition was 0.35% in test [1]; 0.15% in test [2]; 6.15% in test [3]; 4.15% in test [4]; 1.7% in test [5]; 4.2% in test [6].
For `CCCCCOC(=O)c1cccc(C)c1`, the growth inhibition in test [1] was 3.7%; in test [2], 10.5%; in test [3], -5.2%; in test [4] it was -4.7%; in test [5], -1.65%; in test [6], 2.5%.
Turning to `CCN1C2=NCCN2C(=O)c2ccccc21`, the growth inhibition was -0.8% in test [1]; -11.2% in test [2]; 15.9% in test [3]; 15.1% in test [4]; 8.25% in test [5]; 13.4% in test [6].
For `O=c1nnc(O)c2ccn(O)cc1-2`, the growth inhibition is -34.6% in test [1]; -19% in test [2]; 1.65% in test [3]; -40.1% in test [4]; -8.95% in test [5]; -7.4% in test [6].
In the case of `O=C(O)CC1(c2ccccc2)CCCCC1`, the growth inhibition was -1.1% in test [1]; 7.05% in test [2]; 0.65% in test [3]; -6.2% in test [4]; 46.8% in test [5]; 2.3% in test [6].
Consider `OCC(O)COc1ccccc1F` (stereo unspecified), for which the growth inhibition in test [1] is 11.5%; in test [2] it was -6.35%; in test [3] it was -11.2%; in test [4] it was -13.2%; in test [5], -7.5%; in test [6], 10.8%.
Consider `Nc1nc(Sc2ccccn2)ccc1[N+](=O)[O-]`, for which the growth inhibition in test [1] was 0.25%; in test [2], -12.8%; in test [3], -2.1%; in test [4] it was -27.1%; in test [5], -12.1%; in test [6] it was -6.45%.
With `COC1OC(COC(c2ccccc2)(c2ccccc2)c2ccccc2)C(OS(=O)(=O)c2ccc(C)cc2)C(OC(=O)c2ccccc2)C1OC(=O)c1ccccc1` (stereo unspecified), the growth inhibition is 0.1% in test [1]; -6.7% in test [2]; -1.15% in test [3]; -7.35% in test [4]; 0.3% in test [5]; 27.9% in test [6].
Turning to `CC(=O)NNc1ccc(C(=O)O)cc1`, the growth inhibition was 13.2% in test [1]; 1% in test [2]; 1.85% in test [3]; -13.4% in test [4]; -2.7% in test [5]; -2.4% in test [6].
Consider `O=c1[nH][nH]c(=O)c(Cl)c1Cl`, for which the growth inhibition in test [1] is 1.55%; in test [2], 1.6%; in test [3] it was -17.5%; in test [4], 0.25%; in test [5], -0.85%; in test [6] it was 13.3%.
With `C=CS(=O)CCCCCCC` (stereo unspecified), the growth inhibition in test [1] was 25.1%; in test [2], -1.3%; in test [3] it was -13.9%; in test [4], -68.5%; in test [5], 4.45%; in test [6], -34.4%.
`N#CC1(C#N)C(CCl)C1(C#N)C#N`: the growth inhibition in test [1] was 2.85%; in test [2], -6.95%; in test [3] it was -1.15%; in test [4], -15.2%; in test [5] it was -4%; in test [6] it was -8.6%.
With `CC(O)c1cccc(C(C)(C)O)c1Sc1c(C(C)(C)O)cccc1C(C)(C)O` (stereo unspecified), the growth inhibition is 13% in test [1]; 7.8% in test [2]; 10.1% in test [3]; -0.75% in test [4]; 6.25% in test [5]; -14.6% in test [6].
